TRHR enhancer = TRH receptor (human) allosteric enhancement | P34981 | TRHR cells, fluo-8 calcium fluorescence, EC20 TRH enhancement | enhancement, % at 2 µM | 360,000 tested, 0.66% active; in the data active = enhancement above about 30%
Target sequence (P34981 whole entry, looked up): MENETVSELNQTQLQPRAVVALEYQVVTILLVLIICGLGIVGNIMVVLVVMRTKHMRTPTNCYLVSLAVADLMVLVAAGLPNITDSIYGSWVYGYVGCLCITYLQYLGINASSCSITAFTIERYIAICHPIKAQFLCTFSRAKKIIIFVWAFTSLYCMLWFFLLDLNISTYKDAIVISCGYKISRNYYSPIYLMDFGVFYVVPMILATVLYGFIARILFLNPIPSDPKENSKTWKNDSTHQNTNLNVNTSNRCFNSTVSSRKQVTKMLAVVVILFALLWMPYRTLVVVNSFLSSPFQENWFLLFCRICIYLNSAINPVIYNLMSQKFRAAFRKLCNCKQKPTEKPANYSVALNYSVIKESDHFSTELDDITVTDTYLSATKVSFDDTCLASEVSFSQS
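TRHR-expressing cells loaded with fluo-8 calcium dye were read kinetically (ex 480/em 530) during compound addition, then stimulated with an EC20 of TRH (10 nM final). Enhancement of the Gq-mediated intracellular calcium response was scored.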
D1 antag = blocks dopamine activation of the human D1 receptor; HEK293 TREx D1 cells, calcium flux, dopamine EC80; hits give low values; 360,000 tested, 3.2% active; activity change, negative = inhibition, % at 10 µM; in the data active = activity change below about -30%
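Using tetracycline-induced force-coupled D1 Hek293 cells and a calcium dye, signals were followed for 180 s after compound, then for 180 s after EC80 dopamine, to detect inhibitors.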
TRHR ag = TRH receptor (human) agonism; P34981; TRHR cells, calcium flux fluo-8, FDSS agonist mode; activation, % at 2 µM; 360,000 tested, 0.18% active
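TRHR-expressing cells loaded with fluo-8 calcium dye; 23 nL library compound pin-transferred, kinetic FDSS fluorescence (Ex 480/Em 530) recorded about 180 s for agonist-induced calcium release, before a 10 nM TRH EC20 addition for potentiator mode.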
D1 PAM = potentiators of human D1 dopamine receptor | P21728 | HEK293 TREx D1 cells, calcium flux, dopamine EC20 potentiation | potentiation, % at 10 µM | 360,000 tested, 0.036% active; in the data active = potentiation above about 30%
GRP78 ERSR act = ER stress response induction in glioma; U87-MG GRP78 promoter luciferase reporter, 16 h; Potency, µM, most hits filed as activators; 420,000 tested, 0.02% active; active = well fitted activation curve with a large enough effect; inconclusive = small, poorly fitted or top-dose-only effect; inactive = no such curve, though single readings can be large or run the other way; note: series mostly up to about 76 µM; nearly all actives have a fitted effect of over 35% in size
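Stably transfected U87-MG glioma cells carrying a GRP78-based luciferase sensor; 16 h compound incubation. Luminescence end-point read 10 min after Bright-Glo addition at room temperature.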
D1 ag = human D1 receptor agonism; P21728; HEK293 T-REx D1 cells, calcium flux, agonist mode; activation, % at 2 µM; 360,000 tested, 1% active; AID 504660
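Inducible HEK293 T-REx D1 cells, force-coupled to calcium signalling, were plated at 4000 cells/well with tetracycline and held overnight at 30 C. After no-wash calcium dye loading, compound-evoked calcium rise over 180 s flagged agonists.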
Numbers stand for hits. A selection: hits, their analogues and other compounds. The true share with any hit is near 4%. Cut-off read from the data, not from the text of the source, unless noted: active = activation above about 30%; inactive = the rest.

`COc1ccc(/C=C(\NC(=O)c2ccco2)C(=O)NCc2ccco2)cc1` gave TRHR enhancer inactive, D1 antag inactive, TRHR ag inactive, D1 PAM inactive, GRP78 ERSR act inactive and D1 ag inactive.
`CC(=O)NC(=O)c1nnn(Cc2ccccc2)c1NC(C)=O` gave TRHR enhancer 34, D1 antag inactive, TRHR ag inactive, D1 PAM inactive, GRP78 ERSR act inactive and D1 ag inactive.
Screening OC(CN1CCN(c2cccc(Cl)c2)CC1)c1ccccc1 (stereo not given) returned TRHR enhancer inactive, D1 antag -34.9, TRHR ag inactive, D1 PAM inactive, GRP78 ERSR act inactive and D1 ag inactive.
For COc1ccccc1Nc1nc(C)c(C(=O)Nc2ccccc2)s1 the results were TRHR enhancer inactive, D1 antag -38, TRHR ag inactive, D1 PAM inactive, GRP78 ERSR act inconclusive and D1 ag inactive.
Screening COc1ccc(-n2nc3c(N4CCC(C(=O)N5CCC(C)CC5)CC4)nnc(C)c3c2C)cc1 returned TRHR enhancer inactive, D1 antag inactive, TRHR ag inactive, D1 PAM inactive, GRP78 ERSR act inactive and D1 ag inactive.
For COCCNC(=S)N1CCN(c2nc(-c3ccccc3)cs2)CC1 the results were TRHR enhancer inactive, D1 antag inactive, TRHR ag inactive, D1 PAM inactive, GRP78 ERSR act inactive and D1 ag inactive.
`COc1cc(/C=C2\SC(=S)N(NC(=O)c3ccccc3O)C2=O)ccc1O` gave TRHR enhancer inactive, D1 antag inactive, TRHR ag inactive, D1 PAM inactive, GRP78 ERSR act inactive and D1 ag 90.
Cn1cc(/C=C2\SC(=S)N(NC(=O)c3ccccc3)C2=O)c2ccccc21 was read as TRHR enhancer inactive, D1 antag inactive, TRHR ag inactive, D1 PAM inactive, GRP78 ERSR act inactive and D1 ag 75.
Screening Cc1ccc(S(=O)(=O)N(C)c2ccc(N)cc2)cc1 returned TRHR enhancer inactive, D1 antag inactive, TRHR ag inactive, D1 PAM inactive, GRP78 ERSR act inactive and D1 ag inactive.
`Cc1ccc(-n2c(SCc3nc(-c4ccccc4C)no3)nnc2-c2ccncc2)cc1C` gave TRHR enhancer inactive, D1 antag -33.9, TRHR ag inactive, D1 PAM inactive, GRP78 ERSR act inactive and D1 ag inactive.
Screening O=C(N/N=C/c1ccco1)Nc1ccccc1 returned TRHR enhancer inactive, D1 antag inactive, TRHR ag inactive, D1 PAM inactive, GRP78 ERSR act inactive and D1 ag inactive.
CCCN1CN=C(Nc2nc3ccccc3o2)NC1 was read as TRHR enhancer inactive, D1 antag inactive, TRHR ag inactive, D1 PAM inactive, GRP78 ERSR act inactive and D1 ag inactive.
COC(=O)c1scc(C)c1NC(=O)c1ccc(Cl)cc1 was read as TRHR enhancer inactive, D1 antag inactive, TRHR ag inactive, D1 PAM inactive, GRP78 ERSR act inactive and D1 ag inactive.
O=C(CNC(=O)c1ccccc1)OCc1cccc([N+](=O)[O-])c1 was read as TRHR enhancer inactive, D1 antag inactive, TRHR ag inactive, D1 PAM inactive, GRP78 ERSR act inactive and D1 ag inactive.
For CCOC(=O)c1[nH]c2ccc(C)cc2c1NC(=O)CN1CCCCC1 the results were TRHR enhancer inactive, D1 antag inactive, TRHR ag inactive, D1 PAM inactive, GRP78 ERSR act inactive and D1 ag inactive.
`COc1cccc(-c2ccnc(-n3ncc(C(=O)NCC(C)(C)CN(C)C)c3C)n2)c1` gave GRP78 ERSR act inactive.
CS(=O)(=O)c1ccc(Cl)c(C(=O)NC2CCSc3ccccc32)c1 (stereo not given) was read as TRHR enhancer inactive, D1 antag -45, TRHR ag inactive, D1 PAM inactive, GRP78 ERSR act inactive and D1 ag inactive.
`Cc1cc(OCc2cc(C(=O)NCC3(C)COC3)no2)cc(C)c1Cl` gave TRHR enhancer inactive, D1 antag -41, TRHR ag inactive, D1 PAM inactive, GRP78 ERSR act inactive and D1 ag inactive.
For CCOc1ccccc1NC1=CC(=O)CC(c2ccccc2)C1 (stereo not given) the results were TRHR enhancer inactive, D1 antag -31, TRHR ag inactive, D1 PAM inactive, GRP78 ERSR act inactive and D1 ag inactive.
For CCOC(=O)N/N=C\c1sccc1C the results were TRHR enhancer inactive, D1 antag -42, TRHR ag inactive, D1 PAM inactive, GRP78 ERSR act inactive and D1 ag inactive.
`CCSC(=O)N1CCN(/[N+]([O-])=N/Oc2ccc([N+](=O)[O-])cc2[N+](=O)[O-])CC1` gave GRP78 ERSR act inactive.
CC(NC(=O)c1cccs1)c1nnc(SCc2ccc(Cl)cc2Cl)n1C (stereo not given) was read as TRHR enhancer inactive, D1 antag inactive, TRHR ag inactive, D1 PAM inactive, GRP78 ERSR act inactive and D1 ag inactive.
`CC(C)N(Cc1ccccc1)S(=O)(=O)c1ccc(Cl)nc1` gave TRHR enhancer inactive, D1 antag -40.7, TRHR ag inactive, D1 PAM inactive, GRP78 ERSR act inactive and D1 ag inactive.
Screening CCc1ccc(S(=O)(=O)Nc2cccc(-c3ccc(N4CCCCC4)nn3)c2)s1 returned TRHR enhancer inactive, D1 antag inactive, TRHR ag inactive, D1 PAM inactive, GRP78 ERSR act inactive and D1 ag inactive.
For COc1cc2c3nnc(-c4ccc(F)cc4)c-3cn(Cc3ccccc3F)c2cc1OC the results were TRHR enhancer inactive, D1 antag -53, TRHR ag inactive, D1 PAM inactive, GRP78 ERSR act inactive and D1 ag inactive.
Screening O=C(O)c1cc(Cl)ccc1-c1ccc(/C=C/c2cc(C(F)(F)F)[nH]c(=O)n2)o1 returned TRHR enhancer inactive, D1 antag inactive, TRHR ag 73, D1 PAM inactive, GRP78 ERSR act inactive and D1 ag 97.
For COc1ccc(S(=O)(=O)Oc2ccc3ccccc3c2)cc1 the results were TRHR enhancer inactive, D1 antag -39.2, TRHR ag inactive, D1 PAM inactive, GRP78 ERSR act inactive and D1 ag inactive.
For Cc1c(C)n(Cc2ccc(Cl)cc2)c2ccc(C(=O)NCCN3CCOCC3)cc12 the results were TRHR enhancer inactive, D1 antag -38, TRHR ag inactive, D1 PAM inactive, GRP78 ERSR act inactive and D1 ag inactive.
Screening CCOC(=O)c1ccc(NC(=O)Nc2ccc(OC)c(OC)c2)cc1 returned TRHR enhancer inactive, D1 antag inactive, TRHR ag inactive, D1 PAM inactive, GRP78 ERSR act inactive and D1 ag inactive.
For CC(=O)N1c2ccc(S(=O)(=O)N3CCC(C(=O)N4CCN(c5cc(Cl)ccc5C)CC4)CC3)cc2CC1C (stereo not given) the results were TRHR enhancer inactive, D1 antag -33, TRHR ag inactive, D1 PAM inactive, GRP78 ERSR act inactive and D1 ag inactive.
Cn1c2ccccc2c(=O)c2ccc(-c3ccc4c(c3)OCO4)cc21 was read as TRHR enhancer inactive, D1 antag -48, TRHR ag inactive, D1 PAM inactive, GRP78 ERSR act inactive and D1 ag inactive.

Screens deposited in PubChem by National Center for Advancing Translational Sciences (NCATS).
